About 79,000 compounds went through this panel and 15% of them were active in at least one assay; those are over-represented in the sample as a whole. Unmarked numbers belong to inactive results. Calls of active or inactive are those of the source. No stated cut-off is given here; in the data, active means growth inhibition above about 70%; inactive means the rest.
Tests used:
[1] = NCI Yeast Anticancer Drug Screen. Data for the rad50 strain (AID 155);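 further: 0% = growth of vehicle-only cultures of the same strain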; conditions: S. cerevisiae rad50 strain growth inhibition, hits give high values
How it was run: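 Relative growth inhibition (compound vs vehicle) was measured in yeast with a defined repair-gene alteration.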

[2] = NCI Yeast Anticancer Drug Screen. Data for the mec2-1 strain (AID 157); conditions: S. cerevisiae mec2-1 strain, hits give high values
How it was run: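 Each compound was tested on mec2-1 yeast, a strain altered in DNA damage repair or cell cycle control. Growth inhibition is reported relative to vehicle.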

[3] = NCI Yeast Anticancer Drug Screen. Data for the sgs1 mgt1 strain (AID 161);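 further: 0% = growth of cultures given vehicle only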; conditions: S. cerevisiae sgs1 mgt1 strain, hits give high values
How it was run: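 Read-out: growth inhibition vs vehicle controls. Cells: mutant yeast strain deficient in DNA damage repair.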

[4] = NCI Yeast Anticancer Drug Screen. Data for the cln2 rad14 strain (AID 165);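 further: 0% = growth equal to vehicle treated cultures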; conditions: S. cerevisiae cln2 rad14 strain, hits give high values
How it was run: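 Test compounds were added to cln2 rad14 yeast cultures; inhibition of growth was then determined by comparison with vehicle treatment.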

[5] = NCI Yeast Anticancer Drug Screen. Data for the bub3 strain (AID 167); conditions: S. cerevisiae bub3 mutant strain, hits give high values
How it was run: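 Screening used yeast with an engineered genetic alteration affecting cell cycle control. Compound-exposed cultures were compared with vehicle cultures, and reduced growth was taken as inhibition.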

[6] = NCI Yeast Anticancer Drug Screen. Data for the mlh1 rad18 strain (AID 175); conditions: S. cerevisiae mlh1 rad18 strain growth inhibition, hits give high values
How it was run: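 Inhibition values reflect reduced growth of mutant yeast versus vehicle-treated controls following compound exposure; the mutations affect DNA damage repair.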

[7] = at 5.0 µM (retest, dose inferred, filed as 0.5)
[8] = at 50.0 µM (retest, dose inferred, filed as 5.0)

| SMILES | growth inhibition [1, 7] | growth inhibition [1, 8] | growth inhibition ([1]; at 50.0 µM) | growth inhibition [2, 7] | growth inhibition [2, 8] | growth inhibition ([2]; at 50.0 µM) | growth inhibition [3, 7] | growth inhibition [3, 8] | growth inhibition ([3]; at 50.0 µM) | growth inhibition [4, 7] | growth inhibition [4, 8] | growth inhibition ([4]; at 50.0 µM) | growth inhibition [5, 7] | growth inhibition [5, 8] | growth inhibition ([5]; at 50.0 µM) | growth inhibition [6, 7] | growth inhibition [6, 8] | growth inhibition ([6]; at 50.0 µM) |
| --- | --- | --- | --- | --- | --- | --- | --- | --- | --- | --- | --- | --- | --- | --- | --- | --- | --- | --- |
| O=Cc1ccc(-c2ccc(-c3ccc(CO)s3)o2)s1 | 20% | 62% | 17.2% | 11% | 45% | 4.65% | 5% | 77% (active) | 44.5% | 3% | 33% | -8.55% | 21% | 53% | 16.5% | 20% | 84% (active) | 65.3% |
| Clc1ccc(-n2ncc3c(NCCCN4CCOCC4)ncnc32)cc1 | 3% | 82% (active) | 56% | 6% | 70% (active) | 62.1% | 1% | 81% (active) | 82.8% (active) | 19% | 62% | 35.4% | 16% | 77% (active) | 47.4% | 9% | 79% (active) | 75.6% (active) |
| CCOC(=O)c1[nH]c(C#N)c(C(=O)OCC)c1C | 6% | 76% (active) | 4.15% | 1% | 23% | 26.4% | 3% | 17% | 33.8% | 1% | 45% | 12.6% | 3% | 48% | 53.2% | 4% | 66% | 10% |
| C=C(C)C1CC2(C)C(C)CC(O)CC2C(OC(=O)C=C(C)C)C1O (configuration not stated) | 26% | 73% (active) | 78.3% (active) | 12% | 58% | 69.1% | 21% | 78% (active) | 79.8% (active) | 17% | 25% | 47% | 15% | 78% (active) | 80.1% (active) | 32% | 82% (active) | 69% |
| CC(C)c1ccc(C(=O)OC2CCCC2)cc1 | 8% | 98% (active) | 96.5% (active) | 9% | 100% (active) | 99.2% (active) | 9% | 99% (active) | 54.6% | 6% | 99% (active) | 94.3% (active) | 4% | 99% (active) | 53% | 4% | 99% (active) | 93.3% (active) |
| N#CC1c2ccccc2C=CN1C(=O)CCCl (configuration not stated) | 7% | 41% | 6.05% | 2% | 36% | 34.2% | 11% | 34% | 53.5% | 8% | 42% | 17.1% | 15% | 74% (active) | 74.3% (active) | -11% | 38% | 29.1% |
| Cc1ccc(N2C(=O)C=CC2=O)cc1 | 95% (active) | 99% (active) | 99.3% (active) | 99% (active) | 99% (active) | 99.5% (active) | 89% (active) | 99% (active) | 99.7% (active) | 92% (active) | 100% (active) | 99.5% (active) | 99% (active) | 99% (active) | 98.9% (active) | 82% (active) | 100% (active) | 99.2% (active) |
| CCc1oc2ccccc2c1C(=O)c1cc(Br)c(O)c(Br)c1 | 29% | 99% (active) | 99.2% (active) | 11% | 100% (active) | 99.3% (active) | 8% | 99% (active) | 99.2% (active) | 8% | 100% (active) | 99% (active) | 1% | 99% (active) | 99.3% (active) | 18% | 99% (active) | 99.2% (active) |
| CCCOS(=O)(=O)c1ccccc1 | 14% | 1% | 0.7% | 19% | 38% | 12.3% | -7% | 4% | 10.1% | 38% | 35% | -2.2% | 23% | 42% | -1.4% | 11% | 32% | 14.3% |

— PubChem BioAssay (NCI)
